Ten compounds from PubChem BioAssay (NCI) can be followed below.

Test [1] can be described thus: NCI Yeast Anticancer Drug Screen. Data for the rad50 strain (AID 155).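 Note: 0% = growth of vehicle-only cultures of the same strain.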 Conditions: S. cerevisiae rad50 strain growth inhibition, hits give high values. The method in brief:
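Relative growth inhibition (compound vs vehicle) was measured in yeast with a defined repair-gene alteration.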

A short description of test [2]: NCI Yeast Anticancer Drug Screen. Data for the mec2-1 strain (AID 157). The conditions noted are these: S. cerevisiae mec2-1 strain, hits give high values. The method in brief: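 Growth inhibition is read against vehicle-treated controls after compound exposure of the mec2-1 yeast strain, which is defective in DNA damage repair or cell cycle control.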
A short description of test [3]: NCI Yeast Anticancer Drug Screen. Data for the sgs1 mgt1 strain (AID 161).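 Note: 0% = growth of cultures given vehicle only.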 The conditions noted are these: S. cerevisiae sgs1 mgt1 strain, hits give high values. Put shortly:
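Compounds are added to genetically altered yeast, and growth is compared with cultures given vehicle alone to give percent inhibition.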

A short description of test [4]: NCI Yeast Anticancer Drug Screen. Data for the cln2 rad14 strain (AID 165).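 Note: 0% = growth equal to vehicle treated cultures.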 Conditions: S. cerevisiae cln2 rad14 strain, hits give high values. Put shortly: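 Growth inhibition, relative to vehicle-treated controls, is the read-out. The test organism is a yeast strain with defined genetic alterations, cln2 rad14.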
Test [5] is described as follows: NCI Yeast Anticancer Drug Screen. Data for the bub3 strain (AID 167). The conditions noted are these: S. cerevisiae bub3 mutant strain, hits give high values. The method in brief:
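Screening used yeast with an engineered genetic alteration affecting cell cycle control. Compound-exposed cultures were compared with vehicle cultures, and reduced growth was taken as inhibition.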

A short description of test [6]: NCI Yeast Anticancer Drug Screen. Data for the mlh1 rad18 strain (AID 175). The conditions noted are these: S. cerevisiae mlh1 rad18 strain growth inhibition, hits give high values. The method in brief:
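Cells of a genetically altered yeast strain, deficient in DNA damage repair, were treated with compound. Their growth was then compared with that of vehicle-treated cultures to give inhibition.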

[7] abbreviates: at 5.0 µM (retest, dose inferred, filed as 0.5).
[8] abbreviates: at 50.0 µM (retest, dose inferred, filed as 5.0).

SMILES strings stand for the structures. This is part of a sample that, as a whole, favours compounds with a hit. Of some 79,000 tested, about 15% had one in any assay. A number with no mark means an inactive call. The source made the active and inactive calls. Cut-off read from the data, not from the text of the source: active = growth inhibition above about 70%; inactive = the rest.

In the case of `Cn1cc(NC(=O)c2cc(NC(=O)CCCCCCC(=O)Nc3cc(C(=O)Nc4cc(C(=O)NCCC(=N)N)n(C)c4)n(C)c3)cn2C)cc1C(=O)NCCC(=N)N`, the growth inhibition in test [1] (setting [7]) was 87% (active); in test [1] (setting [8]) it was 98% (active); in test [1] (at 50.0 µM), 91.8% (active); in test [2] (setting [7]), 89% (active); in test [2] (setting [8]), 99% (active); in test [2] (at 50.0 µM), 93.8% (active). Moreover, the growth inhibition in test [3] (setting [7]) was 82% (active); in test [3] (setting [8]), 99% (active); in test [3] (at 50.0 µM) it was 93% (active); in test [4] (setting [7]), 44%; in test [4] (setting [8]), 95% (active); in test [4] (at 50.0 µM), 91.3% (active). Also, the growth inhibition in test [5] (setting [7]) is 92% (active); in test [5] (setting [8]), 98% (active); in test [5] (at 50.0 µM) it was 92.2% (active); in test [6] (setting [7]), 90% (active); in test [6] (setting [8]) it was 98% (active); in test [6] (at 50.0 µM), 92.2% (active).

Take `CCc1ccc(CC(=O)O)c2ccc3c(C)ccc(C)c3c12`: the growth inhibition in test [1] (setting [7]) is 15%; in test [1] (setting [8]) it was 96% (active); in test [1] (at 50.0 µM), 98.9% (active); in test [2] (setting [7]), 14%; in test [2] (setting [8]), 98% (active); in test [2] (at 50.0 µM) it was 95.8% (active). For the same compound, the growth inhibition in test [3] (setting [7]) is 14%; in test [3] (setting [8]), 97% (active); in test [3] (at 50.0 µM), 98.6% (active); in test [4] (setting [7]), 19%; in test [4] (setting [8]) it was 93% (active); in test [4] (at 50.0 µM) it was 95.8% (active). Further, the growth inhibition was 11% in test [5] (setting [7]); 51% in test [5] (setting [8]); 63.5% in test [5] (at 50.0 µM); 8% in test [6] (setting [7]); 96% (active) in test [6] (setting [8]); 94.4% (active) in test [6] (at 50.0 µM).

Turning to `CC1CCCN(c2cc(N(C)C)c([N+](=O)[O-])cc2F)C1` (stereo not given), the growth inhibition is 34% in test [1] (setting [7]); 47% in test [1] (setting [8]); 32.2% in test [1] (at 50.0 µM); 35% in test [2] (setting [7]); 49% in test [2] (setting [8]); 11.7% in test [2] (at 50.0 µM). The growth inhibition in test [3] (setting [7]) is 37%; in test [3] (setting [8]), 59%; in test [3] (at 50.0 µM), 38.2%; in test [4] (setting [7]) it was 34%; in test [4] (setting [8]) it was 46%; in test [4] (at 50.0 µM) it was 51.5%. For the same compound, the growth inhibition in test [5] (setting [7]) was 41%; in test [5] (setting [8]), 86% (active); in test [5] (at 50.0 µM), 71.8% (active); in test [6] (setting [7]), 45%; in test [6] (setting [8]) it was 67%; in test [6] (at 50.0 µM) it was 37.5%.

In the case of `Cc1cc(N/N=C/c2ccc([N+](=O)[O-])o2)c2cc3c(cc2n1)OCO3`, the growth inhibition in test [1] (setting [7]) was 23%; in test [1] (setting [8]), 99% (active); in test [1] (at 50.0 µM), 96.7% (active); in test [2] (setting [7]) it was 16%; in test [2] (setting [8]) it was 100% (active); in test [2] (at 50.0 µM) it was 92.3% (active). Further, the growth inhibition in test [3] (setting [7]) is 33%; in test [3] (setting [8]), 99% (active); in test [3] (at 50.0 µM) it was 97.5% (active); in test [4] (setting [7]), 4%; in test [4] (setting [8]) it was 99% (active); in test [4] (at 50.0 µM), 92.7% (active). Moreover, the growth inhibition was 8% in test [5] (setting [7]); 99% (active) in test [5] (setting [8]); 90.5% (active) in test [5] (at 50.0 µM); 23% in test [6] (setting [7]); 99% (active) in test [6] (setting [8]); 95.3% (active) in test [6] (at 50.0 µM).

Take `O=[N+]([O-])c1ccc2c(c1)CCc1ccccc1-2`: the growth inhibition in test [1] (setting [7]) is 10%; in test [1] (setting [8]), 77% (active); in test [1] (at 50.0 µM), 52.6%; in test [2] (setting [7]) it was -18%; in test [2] (setting [8]) it was 37%; in test [2] (at 50.0 µM), -2.75%. In addition, the growth inhibition in test [3] (setting [7]) is 12%; in test [3] (setting [8]), 75% (active); in test [3] (at 50.0 µM), 76.6% (active); in test [4] (setting [7]), -1%; in test [4] (setting [8]), 33%; in test [4] (at 50.0 µM), 9.4%. The growth inhibition in test [5] (setting [7]) is -15%; in test [5] (setting [8]), 78% (active); in test [5] (at 50.0 µM), 20.4%; in test [6] (setting [7]), 16%; in test [6] (setting [8]), 89% (active); in test [6] (at 50.0 µM) it was 68.7%.

As to `CCC(Sc1ccccc1[N+](=O)[O-])[N+](=O)[O-]` (stereo not given), the growth inhibition in test [1] (setting [7]) was 1%; in test [1] (setting [8]), 0%; in test [1] (at 50.0 µM), 88.7% (active); in test [2] (setting [7]), 0%; in test [2] (setting [8]), -4%; in test [2] (at 50.0 µM) it was 90.8% (active). Moreover, the growth inhibition is 3% in test [3] (setting [7]); -1% in test [3] (setting [8]); 49.1% in test [3] (at 50.0 µM); -2% in test [4] (setting [7]); -6% in test [4] (setting [8]); 43.7% in test [4] (at 50.0 µM). Besides, the growth inhibition in test [5] (setting [7]) is 0%; in test [5] (setting [8]), -11%; in test [5] (at 50.0 µM), 97.1% (active); in test [6] (setting [7]), -1%; in test [6] (setting [8]), 1%; in test [6] (at 50.0 µM) it was 55.1%.

`O=C1C=CC(=O)c2cc(Sc3ccccc3)c(=O)ccc21`: the growth inhibition is 16% in test [1] (setting [7]); 37% in test [1] (setting [8]); 81.2% (active) in test [1] (at 50.0 µM); 29% in test [2] (setting [7]); 38% in test [2] (setting [8]); 42.2% in test [2] (at 50.0 µM). The growth inhibition in test [3] (setting [7]) is 25%; in test [3] (setting [8]), 98% (active); in test [3] (at 50.0 µM), 71.7% (active); in test [4] (setting [7]), 33%; in test [4] (setting [8]) it was 72% (active); in test [4] (at 50.0 µM), 39.4%. Moreover, the growth inhibition was 30% in test [5] (setting [7]); 98% (active) in test [5] (setting [8]); 37% in test [5] (at 50.0 µM); 33% in test [6] (setting [7]); 37% in test [6] (setting [8]); 87% (active) in test [6] (at 50.0 µM).

Turning to `NCCCCC(N)C(=O)Nc1ccc2ccccc2c1` (stereo not given), the growth inhibition in test [1] (setting [7]) was -1%; in test [1] (setting [8]), 91% (active); in test [1] (at 50.0 µM), 99% (active); in test [2] (setting [7]) it was -41%; in test [2] (setting [8]), 37%; in test [2] (at 50.0 µM) it was 99% (active). Besides, the growth inhibition in test [3] (setting [7]) was 0%; in test [3] (setting [8]), 75% (active); in test [3] (at 50.0 µM) it was 99.2% (active); in test [4] (setting [7]), 1%; in test [4] (setting [8]), 24%; in test [4] (at 50.0 µM), 82.8% (active). Also, the growth inhibition was -9% in test [5] (setting [7]); 71% (active) in test [5] (setting [8]); 99.3% (active) in test [5] (at 50.0 µM); 0% in test [6] (setting [7]); 83% (active) in test [6] (setting [8]); 99% (active) in test [6] (at 50.0 µM).

Consider `OCCc1cccc2ccc3ccccc3c12`, for which the growth inhibition in test [1] (setting [7]) was 0%; in test [1] (setting [8]), 62%; in test [1] (at 50.0 µM), 85.9% (active); in test [2] (setting [7]), -1%; in test [2] (setting [8]) it was 55%; in test [2] (at 50.0 µM), 92.8% (active). Besides, the growth inhibition in test [3] (setting [7]) was -4%; in test [3] (setting [8]), 59%; in test [3] (at 50.0 µM), 94.2% (active); in test [4] (setting [7]) it was -1%; in test [4] (setting [8]), 59%; in test [4] (at 50.0 µM), 88.2% (active). Moreover, the growth inhibition in test [5] (setting [7]) was 1%; in test [5] (setting [8]), 66%; in test [5] (at 50.0 µM) it was 90.4% (active); in test [6] (setting [7]) it was 2%; in test [6] (setting [8]) it was 66%; in test [6] (at 50.0 µM) it was 91.8% (active).

In the case of `O=C1SC(c2ccccc2)=S=C1c1ccccc1`, the growth inhibition is 18% in test [1] (setting [7]); 28% in test [1] (setting [8]); 40% in test [1] (at 50.0 µM); 24% in test [2] (setting [7]); 39% in test [2] (setting [8]); 46.8% in test [2] (at 50.0 µM). The growth inhibition in test [3] (setting [7]) is 21%; in test [3] (setting [8]), 44%; in test [3] (at 50.0 µM), 37.4%; in test [4] (setting [7]) it was 13%; in test [4] (setting [8]), 13%; in test [4] (at 50.0 µM) it was 24.6%. For the same compound, the growth inhibition is 20% in test [5] (setting [7]); 54% in test [5] (setting [8]); 13.8% in test [5] (at 50.0 µM); 33% in test [6] (setting [7]); 38% in test [6] (setting [8]); -25.4% in test [6] (at 50.0 µM).
